Experimental findings from a collection of fitness landscapes (doi:10.1126/science.1257360) are described below.

B1: PhoQ; a variant is named by its letters at X, in order, P23837 (parent)
chain: MKKLLRLFFPLSLRVRFLLATAAVVLVLSLAYGMVALIGYSVSFDKTTFRLLRGESNLFYTLAKWENNKLHVELPENIDKQSPTMTLIYDENGQLLWAQRDVPWLMKMIQPDWLKSNGFHEIEADVNDTSLLLSGDHSIQQQLQEVREDDDDAEMTHSVAVNVYPATSRMPKLTIVVVDTIPVELKSSYMVWSWFIYVLSANLLLVIPLLWVAAWWSLRPIEALAKEVRELEEHNRELLNPATTRELTSLVRNLNRLLKSERERYDKYRTTLTDLTHSLKTPLXXLQXXLRSLRSEKMSVSDAEPVMLEQISRISQQIGYYLHRASMRGGTLLSRELHPVAPLLDNLTSALNKVYQRKGVNISLDISPEISFVGEQNDFVEVMGNVLDNACKYCLEFVEISARQTDEHLYIVVEDDGPGIPLSKREVIFDRGQRVDTLRPGQGVGLAVAREITEQYEGKIVAGESMLGGARMEVIFGRQHSAPKDE

Whole data set: some 140,000 sequences, median “enrichment ratio after two sorts for PhoP signalling” near 0, cut for the highest 2% near 11. The sample holds the highest values, similar sequences and a random draw of the others, so the mix is not that of the screen.

The variants in the experiment derive from B1. As to the kind of experiment: enrichment ratio after two sorts for PhoP signalling (ratio (wild type AVST 3.29)); higher = more functional. The conditions noted are these: with PhoP (E. coli).
Regarding PYLQ, the enrichment ratio was not above 0.25. With FLFH, the enrichment ratio was not above 0.25. Take RFWY: the enrichment ratio is not above 0.25. Turning to LSFF, the enrichment ratio was 0.737.

Regarding MSSN, the enrichment ratio was not above 0.25. As for RYDM, the enrichment ratio is not above 0.25. Consider PWRP, for which the enrichment ratio is not above 0.25.

Take AMPS: the enrichment ratio was not above 0.25. The result for TSCA reads 15.2; that for NSCA, not above 0.25; that for KSCQ, not above 0.25.

Consider NSCQ, for which the enrichment ratio was not above 0.25. Under KSCT stands not above 0.25.

SEVH: the enrichment ratio worked out at 17.3. In the case of KSCA, the enrichment ratio is not above 0.25. On to SRVH, for which the enrichment ratio is not above 0.25. Under SLVH stands 2.06. The result for FSCT reads not above 0.25; that for TSCQ, 21.3. On to TSCT, for which the enrichment ratio worked out at 18.9. For the variant AGPW, the enrichment ratio is not above 0.25. The result for MEVW reads not above 0.25; that for DAWH, not above 0.25. As to VVRK, the enrichment ratio is not above 0.25. Consider EQCP, for which the enrichment ratio is not above 0.25. The result for QPNQ reads not above 0.25.

As to MFMV, the enrichment ratio is not above 0.25. As to FTNT, the enrichment ratio is not above 0.25. Regarding TGEC, the enrichment ratio is 1.95.

As to SFRM, the enrichment ratio was not above 0.25. Regarding FVEG, the enrichment ratio was not above 0.25. As to FWMV, the enrichment ratio is not above 0.25. Regarding MDAY, the enrichment ratio is not above 0.25. As to NVLK, the enrichment ratio was not above 0.25. On to MCNL, for which the enrichment ratio was not above 0.25. With MAQN, the enrichment ratio is not above 0.25. In the case of MCAT, the enrichment ratio is 4.13. Turning to MMWN, the enrichment ratio was not above 0.25.

As for MAAN, the enrichment ratio is 14.7.

With MKAT, the enrichment ratio is not above 0.25.

With MEAT, the enrichment ratio stood at 17.9. Under MCAN stands 22.5; under FDAN, not above 0.25; under MCVN, not above 0.25. MCWN: the enrichment ratio stood at 16.1.

Take MCDN: the enrichment ratio is not above 0.25. As for DHKR, the enrichment ratio is not above 0.25. As to LPWC, the enrichment ratio is not above 0.25. The result for DVVV reads not above 0.25; that for VKNA, not above 0.25. Under RHPV stands not above 0.25. For the variant YEDC, the enrichment ratio is not above 0.25. In the case of TEIN, the enrichment ratio turned out to be 5.99. Turning to TEAN, the enrichment ratio was 29.6. For MDNT, the enrichment ratio is not above 0.25. Under MDIN stands not above 0.25; under NEIN, not above 0.25; under QEAN, 2.7. As to MEIN, the enrichment ratio was found to be 11.2. With MKAN, the enrichment ratio was not above 0.25. Under MDLT stands not above 0.25; under MFAN, not above 0.25.

For the variant MDAT, the enrichment ratio was 25.1. MEAN: the enrichment ratio came to 32.4. With IEYH, the enrichment ratio is not above 0.25. Consider FRYS, for which the enrichment ratio was not above 0.25. Take FLVW: the enrichment ratio is not above 0.25. Under QNFD stands not above 0.25; under GTAV, not above 0.25; under NGAV, not above 0.25. With GGAV, the enrichment ratio worked out at 23.8. TLKV: the enrichment ratio was determined as 48.4. On to SLAV, for which the enrichment ratio was determined as 9.05.

For the variant KLKV, the enrichment ratio is not above 0.25. Regarding RGAV, the enrichment ratio was not above 0.25. For the variant NIAV, the enrichment ratio is not above 0.25. As to LLKV, the enrichment ratio was not above 0.25. With KLAV, the enrichment ratio is not above 0.25.

With TLAV, the enrichment ratio was 11.9. In the case of TGAV, the enrichment ratio was found to be 17.1. Under FLFA stands 0.339; under HVFA, not above 0.25.

Regarding EHCF, the enrichment ratio was not above 0.25.

On to ADAV, for which the enrichment ratio worked out at 5.88.

Regarding TDAV, the enrichment ratio was determined as 11.6. Turning to FDAV, the enrichment ratio is not above 0.25. As for ERLI, the enrichment ratio is not above 0.25. For VDMS, the enrichment ratio is not above 0.25. For TVSS, the enrichment ratio stood at 11.6.

For the variant TLSS, the enrichment ratio was determined as 12.

As to KYSS, the enrichment ratio is not above 0.25. Consider SLSS, for which the enrichment ratio was determined as 6.86. As to SDSS, the enrichment ratio was 0.569. Under SPSS stands not above 0.25; under SQSS, 11.6; under NVSS, not above 0.25. In the case of VLSS, the enrichment ratio is 0.29.

Take SRSS: the enrichment ratio was not above 0.25. For PLSS, the enrichment ratio was not above 0.25. Take SESS: the enrichment ratio stood at 13.9. RKAE: the enrichment ratio is not above 0.25.

For the variant AYPP, the enrichment ratio is not above 0.25. In the case of PNHN, the enrichment ratio was not above 0.25.

On to VSWN, for which the enrichment ratio was not above 0.25. For the variant ESGC, the enrichment ratio was not above 0.25.

For QYRN, the enrichment ratio was not above 0.25.

On to EVDI, for which the enrichment ratio is not above 0.25.

As to PGYQ, the enrichment ratio was not above 0.25. For the variant FSSS, the enrichment ratio was not above 0.25.

For YTSS, the enrichment ratio was not above 0.25.

Turning to KQSS, the enrichment ratio was not above 0.25. Under TSSS stands 14. As to KSSS, the enrichment ratio is not above 0.25. With TTSS, the enrichment ratio was 15.9. The result for HVKP reads not above 0.25; that for MNYD, not above 0.25.

As for VKMD, the enrichment ratio is not above 0.25. Consider ISKH, for which the enrichment ratio is not above 0.25. Consider KHQI, for which the enrichment ratio was not above 0.25.

On to HSYE, for which the enrichment ratio was not above 0.25. As for AEVA, the enrichment ratio was not above 0.25.

Consider AEKC, for which the enrichment ratio was not above 0.25. Turning to AEVI, the enrichment ratio amounted to 17.5.

Regarding AETC, the enrichment ratio came to 36.7. On to AEVS, for which the enrichment ratio is 16.2. The result for AESS reads 16.3; that for AESQ, 4.68. Regarding AETH, the enrichment ratio stood at 0.824. AENK: the enrichment ratio is not above 0.25. For the variant AEVK, the enrichment ratio was not above 0.25. The result for AEVY reads 6.64; that for AEVE, 7.98; that for QGNI, not above 0.25. For WYRH, the enrichment ratio is not above 0.25.

On to EKKS, for which the enrichment ratio is not above 0.25. For the variant RHGF, the enrichment ratio was not above 0.25. For the variant REAM, the enrichment ratio is not above 0.25. As to PMYC, the enrichment ratio was not above 0.25. For the variant VLES, the enrichment ratio is not above 0.25. Under QQHF stands not above 0.25; under GTWR, not above 0.25. For KCDP, the enrichment ratio was not above 0.25. For the variant VWMG, the enrichment ratio was not above 0.25.

Regarding AETD, the enrichment ratio is not above 0.25.

As to AETI, the enrichment ratio amounted to 16.8. Regarding AEVG, the enrichment ratio was 6.84. QEVF: the enrichment ratio was not above 0.25. On to AETA, for which the enrichment ratio turned out to be 5.73. On to MAVL, for which the enrichment ratio is 2.43. The result for NEVL reads not above 0.25. Turning to AEVF, the enrichment ratio amounted to 14.3. In the case of AIVF, the enrichment ratio is 2.34.

With MEVL, the enrichment ratio is 11.6. Under AEVC stands 14.6.
